Laboratory results from PubChem BioAssay (Tox21).
Values joined by “and” are separate entries in the source; they are usually repeats but may differ in a detail not shown here. Equal values may be shown once. Inconclusive results are not listed. The source holds several records for some structures; these can differ, active in one and inactive in another. Active and inactive are the calls of the source. Unless noted, the call rests on the fitted dose curve; in most records, active means well fitted curve in the direction sought with a large enough effect in the repeat runs; inconclusive means weak or mixed curves; inactive means no such curve, though single readings can be large; an effect the other way counts as inactive or inconclusive.

Columns and labels:
[1] = qHTS assay to identify small molecule agonists of the hypoxia (HIF-1) signaling pathway (AID 1224846; active means well fitted activation curve with a large enough effect in the signal ratio in the repeat runs, not every such curve was filed as active; the % refers to the signal ratio)
How it was run: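 HRE-bla ME-180 beta-lactamase reporter cells in medium with 0.5% dialyzed FBS, pre-incubated 5 h then exposed to compounds 17 h at 37C, 5% CO2; reporter induction read with CCF4-AM FRET substrate.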

[2] = qHTS assay to identify small molecule agonists of H2AX - cell viability counter screen (AID 1224847; calls by dose curve; further: nearly all actives have a fitted effect of over 30% in size; further: potency means the concentration at half of the fitted maximal effect)
How it was run: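 Cells plated first: CHO-K1, 1000 per well in 10% FBS medium, incubated overnight at 37C. Then 15-point compound titration added (final DMSO 0.76%) for 3 hr. Finally CellTiter-Glo added and luminescence read.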

[3] = qHTS assay to identify small molecule agonists of the estrogen related receptor (ERR) signaling pathway from Tox21 library (AID 1224849; calls by dose curve; further: nearly all actives have a fitted effect of over 15% in size); conditions: ERR reporter cell line, ONE-Glo luciferase, 18 h
How it was run: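 ERR reporter cells (NTP line) pre-incubated 6 hours at 37 C, then exposed to compounds for 18 hours at 37 C. ONE-Glo luciferase luminescence was read after 30 minutes at room temperature.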

[4] = qHTS RealTime-Glo MT Cell Viability Assay in HepG2 cells - 24 hour (AID 1224867); further: nearly all actives have a fitted effect of over 50% in size; further: potency means the concentration at half of the fitted maximal effect
How it was run: (§1)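 Tox21 10K library screened in qHTS format on HepG2 cells carrying RealTime-Glo reagents. Compounds were added after a 5 h preincubation, and the luminescent signal from continuous culture was measured repeatedly during 40 h treatment.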

[5] = A CellTox Green Cytotoxicity Assay to monitor cytotoxicity in HEK293 cells - 0 hour (AID 1224869); further: nearly all actives have a fitted effect of over 50% in size
How it was run: (§2)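 HEK293 cells, 600/well, were preincubated 5 hours and then exposed to compounds at 37 C for up to 40 hours. A cell-impermeant cyanine dye staining dead-cell DNA was read by fluorescence at 0, 8, 16, 24, 32 and 40 h time points.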

[6] = qHTS RealTime-Glo MT Cell Viability Assay in HepG2 cells - 40 hour (AID 1224870); further: nearly all actives have a fitted effect of over 50% in size; further: potency means the concentration at half of the fitted maximal effect
How it was run: (§3)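 HepG2 cells (600/well) mixed with RealTime-Glo MT reagent, settled 5 h at 37 C/5% CO2 before compound addition. Nonlytic NanoLuc luminescence from viable-cell prosubstrate reduction read repeatedly during 40 h treatment at 37 C.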

[7] = A CellTox Green Cytotoxicity Assay to monitor cytotoxicity in HEK293 cells - 40 hour (AID 1224871); further: nearly all actives have a fitted effect of over 45% in size; further: potency means the concentration at half of the fitted maximal effect
How it was run: as §2

[8] = qHTS RealTime-Glo MT Cell Viability Assay in HEK293 cells - 16 hour (AID 1224872); further: nearly all actives have a fitted effect of over 50% in size; further: potency means the concentration at half of the fitted maximal effect
How it was run: (§4)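 Luminescence generated by NanoLuc from substrate produced by living HEK293 cells served as the viability signal. Each value reflects the reading at its stated time point during continuous 40 h compound exposure at 37 C.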

[9] = qHTS RealTime-Glo MT Cell Viability Assay in HepG2 cells - 8 hour (AID 1224873); further: nearly all actives have a fitted effect of over 55% in size; further: potency means the concentration at half of the fitted maximal effect
How it was run: as §3

[10] = A CellTox Green Cytotoxicity Assay to monitor cytotoxicity in HEK293 cells - 24 hour (AID 1224875); further: nearly all actives have a fitted effect of over 45% in size; further: potency means the concentration at half of the fitted maximal effect
How it was run: as §2

[11] = qHTS RealTime-Glo MT Cell Viability Assay in HepG2 cells - 32 hour (AID 1224877); further: nearly all actives have a fitted effect of over 55% in size; further: potency means the concentration at half of the fitted maximal effect
How it was run: as §1

[12] = qHTS RealTime-Glo MT Cell Viability Assay in HEK293 cells - 0 hour (AID 1224880); further: top concentration of the series differs between compounds; nearly all actives have a fitted effect of over 45% in size
How it was run: (§5)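 600 cells/well were plated with the nonlytic NanoLuc/prosubstrate reagent, pre-incubated 5 h, then given 23 nL of compound in DMSO. Incubation at 37 C for 40 h, with luminescence from viable-cell-reduced substrate read repeatedly from 0 h.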

[13] = A CellTox Green Cytotoxicity Assay to monitor cytotoxicity in HEK293 cells - 32 hour (AID 1224881); further: nearly all actives have a fitted effect of over 40% in size; further: potency means the concentration at half of the fitted maximal effect
How it was run: as §2

[14] = qHTS RealTime-Glo MT Cell Viability Assay in HEK293 cells - 40 hour (AID 1224874); conditions: RealTime-Glo luminescence; max response: stronger effect = lower value; further: nearly all actives have a fitted effect of over 50% in size; further: potency means the concentration at half of the fitted maximal effect
How it was run: as §5

[15] = A CellTox Green Cytotoxicity Assay to monitor cytotoxicity in HepG2 cells - 16 hour (AID 1224876); further: nearly all actives have a fitted effect of over 45% in size; further: potency means the concentration at half of the fitted maximal effect
How it was run: (§6)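 HepG2 cells, 600/well, preincubated 5 h with CellTox Green dye, then exposed to Tox21 compounds in DMSO at 37 C for up to 40 h. Dead-cell DNA fluorescence read at the indicated time point.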

[16] = A CellTox Green Cytotoxicity Assay to monitor cytotoxicity in HepG2 cells - 24 hour (AID 1224878); further: nearly all actives have a fitted effect of over 45% in size; further: potency means the concentration at half of the fitted maximal effect
How it was run: as §6

[17] = A CellTox Green Cytotoxicity Assay to monitor cytotoxicity in HepG2 cells - 40 hour (AID 1224879); further: nearly all actives have a fitted effect of over 40% in size; further: potency means the concentration at half of the fitted maximal effect
How it was run: as §6

[18] = qHTS assay to identify small molecule agonists of H2AX (AID 1224845; active means well fitted activation curve with a large enough effect in the signal ratio in the repeat runs, not every such curve was filed as active; the % refers to the signal ratio; further: potency means the concentration at half of the fitted maximal effect)
How it was run: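 Wild-type CHO-K1 cells, plated overnight, exposed 3hr at 37C to 15 concentrations (0.76% DMSO final). Lysed, then HTRF anti-pH2AX (S139) cryptate and anti-H2AX-d2 antibodies, 24 hr room temperature; 665/620 nm emission read.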

[19] = qHTS assay to identify small molecule antagonists of the estrogen related receptor (ERR) signaling pathway from Tox21 library (AID 1224848); further: nearly all actives have a fitted effect of over 50% in size; further: potency means the concentration at half of the fitted maximal effect
How it was run: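 ERR reporter cell line (from NTP) seeded 2,000 cells/well, rested 6 h at 37 C/5% CO2, then pin-dosed with compounds in DMSO. After 18 h at 37 C, ONE-Glo added; luminescence read after 30 min at room temperature.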

[20] = qHTS RealTime-Glo MT Cell Viability Assay in HEK293 cells - 32 hour (AID 1224868); further: nearly all actives have a fitted effect of over 50% in size; further: potency means the concentration at half of the fitted maximal effect
How it was run: as §4
On the % scale 0 is the no-effect control and ±100 the full control effect.

COc1ccc(C(=O)c2c(C)n(CCN3CCOCC3)c3ccccc23)cc1
inactive: outcome [1] | Potency [2] | activity change, positive = activation ([3]; at 42.5 µM (top of the series)) -28.1% | Potency [4] | Potency [5] | Potency [6] | Potency [7] | Potency [8] | Potency [9] | Potency [10] | Potency [11] | outcome [12] | Potency [13]

CN1C[C@H](C(=O)N[C@]2(C)O[C@@]3(O)[C@@H]4CCCN4C(=O)[C@H](Cc4ccccc4)N3C2=O)C=C2c3cccc4[nH]cc(c34)C[C@H]21
inactive: Potency [2] | Potency [5] | Potency [7] | Potency [8] | max response [14] -10.8% | Potency [10] | Potency [15] | Potency [16] | Potency [17] | outcome [12] | Potency [13]
active: Potency [9] 13.9 µM and 12.8 µM

CCCCCCCCn1sccc1=O
inactive: Potency [18] | activity change, positive = activation ([3]; at 92.4 µM (top of the series)) -82.6% and -70% | Potency [5]
active: Potency [2] 50.6 µM and 26.5 µM | Potency [19] 17.3 µM and 9.05 µM | Potency [4] 43.7 µM and 16.2 µM | Potency [20] 11 µM and 12.9 µM | Potency [6] 43.7 µM and 14.5 µM | Potency [7] 55.1 µM and 20.4 µM | Potency [8] 13.8 µM and 14.5 µM | Potency [9] 43.7 µM and 16.2 µM | Potency [14] 11 µM and 12.9 µM | Potency [10] 55.1 µM and 40.8 µM | Potency [15] 55.1 µM and 25.7 µM | Potency [11] 43.7 µM and 16.2 µM | Potency [16] 49.1 µM and 25.7 µM | Potency [17] 43.7 µM and 20.4 µM | Potency [13] 55.1 µM and 25.7 µM

O=C(NCNC(=O)NC1C(=O)NC(=O)N1CO)NC1C(=O)NC(=O)N1CO (centres undefined)
inactive: Potency [18] | Potency [2] | Potency [19] | activity change, positive = activation ([3]; at 92.4 µM (top of the series)) 3.53% | Potency [4] | Potency [20] | Potency [6] | Potency [7] | Potency [8] | max response [14] 4.4% | Potency [10] | Potency [15] | Potency [11] | Potency [16] | Potency [17] | outcome [12] | Potency [13]

CC(C)[C@@H](C(=O)O[C@@H](C#N)c1cccc(Oc2ccccc2)c1)c1ccc(Cl)cc1
49.7 µM (active) and inactive: Potency [9]
inactive: Potency [18] | Potency [4] | Potency [6] | Potency [7] | Potency [10] | Potency [15] | Potency [11] | Potency [16] | Potency [17] | outcome [12] | Potency [13]
active: Potency [2] 16.2 µM | Potency [8] 24.9 µM

[Cl-].[Cl-].[Hg+2]
inactive: outcome [12]
active: Potency [18] 1.26 µM and 1.42 µM | Potency [2] 17.8 µM and 7.13 µM | Potency [4] 48.8 µM and 3.47 µM | Potency [6] 3.89 µM | Potency [7] 21.8 µM and 3.89 µM | Potency [14] 2.45 µM | Potency [10] 21.8 µM and 8.71 µM | Potency [15] 38.7 µM and 3.89 µM | Potency [11] 54.7 µM and 3.47 µM | Potency [16] 24.4 µM and 3.89 µM | Potency [17] 24.4 µM and 2.45 µM | Potency [13] 21.8 µM and 6.92 µM

CC(C)(C)CC(C)(C)c1ccc(O)cc1
43.6 µM (active) and inactive: Potency [11]
inactive: Potency [20] | max response [14] -17% | outcome [12]
active: Potency [18] 89.8 µM | Potency [2] 4.5 µM and 39.1 µM | Potency [7] 30.9 µM and 21.3 µM | Potency [8] 12.3 µM | Potency [9] 21.9 µM | Potency [10] 13.8 µM and 21.3 µM | Potency [15] 27.5 µM and 10.7 µM | Potency [16] 19.5 µM and 13.4 µM | Potency [17] 17.4 µM and 15.1 µM | Potency [13] 12.3 µM and 19 µM
46.2 µM (active) and inactive: Potency [4]
49 µM (active) and inactive: Potency [6]

O=C1c2ccccc2C(=O)N1SC(Cl)(Cl)Cl
inactive: activity change, positive = activation ([3]; at 92.4 µM (top of the series)) -68.2% and -64.1% | Potency [5] | outcome [12]
active: Potency [18] 9.93 µM and 16 µM | Potency [2] 12.5 µM | Potency [19] 30.2 µM and 30.6 µM | Potency [4] 34.2 µM and 13.8 µM | Potency [6] 34.2 µM and 15.5 µM | Potency [7] 10.8 µM and 11 µM | Potency [8] 3.42 µM and 3.89 µM | Potency [14] 6.82 µM and 9.77 µM | Potency [15] 43 µM and 54.9 µM | Potency [11] 34.2 µM and 13.8 µM | Potency [16] 34.2 µM and 21.9 µM | Potency [17] 21.6 µM and 12.3 µM | Potency [13] 21.6 µM and 8.71 µM
